Activity calls are given as the source filed them.
Key:
[1] = tested on: Plasmodium falciparum Sir2 (PF13_0152, Sir2A); assay: Plasmodium falciparum Sir2A binding compounds – biochemical, small-molecule microarray, 635 nm fluorescence, primary screen (AID 1098); details: fluorescence 635 nm, higher = more signal;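 further: score merges spot fluorescence intensity with its signal-to-noise ratio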
[2] = probe aDKK1 binding to arrayed compounds – biochemical, biotinylated probe, 635/667 nm fluorescence, primary screen (AID 1099); details: small-molecule microarray, higher = more signal;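 further: score merges 667nm spot fluorescence with signal to noise across triplicate slides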
[3] = probe aCHRDL2 binding to arrayed compounds – biochemical, biotinylated probe, 635/667 nm fluorescence, primary screen (AID 1100); details: small-molecule microarray, higher = more signal
[4] = change in splice reporter luminescence, either direction, cell-based, HEK293, spliceosome inhibition project, primary screen (AID 1101); details: HEK293 splicing luciferase reporter, 24 h, higher = more signal, called active from +8 up or from −8 down;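 further: HEK293 cells carrying a splicing-competent luciferase reporter gene; test concentration not given here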
[5] = molecular target: Fibroblast growth factor 10 (Homo sapiens) (UniProt O15520); assay: compounds binding fibroblast growth factor 10 – biochemical, small-molecule microarray, 635 nm fluorescence, primary screen (AID 1102); details: FGF10 binding, fluorescence 635 nm, higher = more signal
[6] = tested on: glycogen synthase kinase-3 (GSK3A per assay name; protocol says GSK3B); assay: compounds binding glycogen synthase kinase-3 – biochemical, small-molecule microarray, 635 nm fluorescence, GSK3A, primary screen (AID 1103); details: fluorescence 635 nm, higher = more signal; further: the record names both GSK3A and GSK3B
[7] = molecular target: Epidermal growth factor receptor (Homo sapiens) (UniProt P00533); assay: compounds binding epidermal growth factor receptor – biochemical, small-molecule microarray, 635 nm fluorescence, primary screen (AID 1104); details: EGFR binding, higher = more signal;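 further: score merges 667 nm emission intensity with spot signal to noise over triplicate slides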
[8] = molecular target: Follistatin-related protein 3 (Homo sapiens) (UniProt O95633); assay: compounds binding follistatin-related protein 3 – biochemical, small-molecule microarray, 635 nm fluorescence, primary screen (AID 1105); details: FSTL3 binding, higher = more signal;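 further: score merges emission near 667 nm and signal to noise per printed spot across three slides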
[9] = molecular target: Dickkopf-related protein 1 (Homo sapiens) (UniProt O94907); assay: small molecules binding DKK1 protein – biochemical, small-molecule microarray, 635 nm fluorescence scan, primary screen (AID 1106); details: higher = more signal;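 further: score merges emission near 667 nm with signal to noise over three replicate slides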
[10] = tested on: Inhibin beta A chain (activin A); assay: small molecules binding activin A – biochemical, small-molecule microarray, 635 nm fluorescence scan, primary screen (AID 1107); details: INHBA, higher = more signal;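 further: mouse activin A protein probed at 4.33 µg/mL on printed slides; score merges bound-protein fluorescence near 667 nm with spot signal-to-noise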
[11] = tested on: Human papillomavirus type 1a protein E7 (residues 44-93); assay: small molecules binding HPV E7 44-93 – biochemical, small-molecule microarray, residues 44-93, 635 nm fluorescence, primary screen (AID 1108); details: fluorescence 635 nm, higher = more signal;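 further: E7 fragment applied at 1 µg/mL in TBST for 1 h at 4 C; score combines spot fluorescence with its signal to noise ratio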
[12] = hepatitis C replication reporter changes, two-sided – Huh7 cells, luciferase reporter, HCV replication inhibitor project, primary screen (AID 1109); details: Huh7 HCV replicon luciferase reporter, 48 h; higher = more signal;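 further: huh7 hepatoma cells harbouring a luciferase neomycin HCV replicon reporter; luciferase luminescence as measure of HCV replicon replication; test concentration not given here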
[13] = molecular target: Left-right determination factor 2 (Homo sapiens) (UniProt O00292); assay: small molecules binding LEFTY2 protein – biochemical, small-molecule microarray, 635 nm fluorescence scan, primary screen (AID 1110); details: higher = more signal
[14] = molecular target: Calmodulin-1 (Homo sapiens) (UniProt P0DP23); assay: small molecules binding calmodulin-1 with EGTA – biochemical, small-molecule microarray, Cy5-labelled CALM1, profiling panel (AID 1111); details: Cy5-CALM1 binding fluorescence, higher = more signal;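 further: labelled calmodulin applied in Tris saline Tween buffer holding calcium plus EGTA and DTT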
[15] = molecular target: Calmodulin-1 (Homo sapiens) (UniProt P0DP23); assay: small molecules binding Ca-loaded calmodulin-1 – biochemical, small-molecule microarray, Cy5-labelled CALM1, plus calcium, artefact control for SMM control-protein annotation, profiling panel (AID 1112); details: Cy5-CALM1 binding fluorescence, higher = more signal;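 further: score merges spot fluorescence with signal to noise from triplicate slides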
[16] = probe aWnt5a binding to arrayed compounds – biochemical, biotinylated probe, 635/667 nm fluorescence, primary screen (AID 1113); details: small-molecule microarray, higher = more signal;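 further: score merges 667 nm fluorescence intensity with signal-to-noise per printed feature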
[17] = probe aShh binding to arrayed compounds – biochemical, biotinylated probe, 635/667 nm fluorescence, primary screen (AID 1114); details: small-molecule microarray, higher = more signal;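 further: probe is biotin-labelled aShh protein from a stem cell growth factor screen; measures binding of labelled protein to compounds printed on the slide; score merges feature fluorescence at 667 nm with signal-to-noise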
[18] = probe aNog binding to arrayed compounds – biochemical, biotinylated probe, 635/667 nm fluorescence, primary screen (AID 1115); details: small-molecule microarray, higher = more signal;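 further: probe is biotinylated aNog protein used at 0.15 µg/mL for 1 h at 4 C; z-score combines 667 nm fluorescence of each spot with its signal to noise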
[19] = molecular target: Torsin-1A-interacting protein 1 (Homo sapiens) (UniProt Q5JTV8); assay: compound microarray binding of lysate hLAP1 – cell lysate, small-molecule microarray, COS7 lysate, 635/667 nm fluorescence, primary screen (AID 1116); details: 635 nm fluorescence, higher = more signal
[20] = molecular target: Alpha-bungarotoxin (Bungarus multicinctus) (UniProt P60615); assay: compounds binding labelled alpha-BTX control protein – biochemical, small-molecule microarray, Alexa647 label, 635/667 nm fluorescence, artefact control for SMM control protein annotation, profiling panel (AID 1117); details: alpha-BTX-A647 binding fluorescence, higher = more signal
Chain of Alpha-bungarotoxin (Bungarus multicinctus) (P60615 whole entry, looked up): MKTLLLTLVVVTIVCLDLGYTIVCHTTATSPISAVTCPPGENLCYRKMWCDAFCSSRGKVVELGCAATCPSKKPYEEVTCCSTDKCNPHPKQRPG

Chain of Torsin-1A-interacting protein 1 (Homo sapiens) (Q5JTV8 whole entry, looked up): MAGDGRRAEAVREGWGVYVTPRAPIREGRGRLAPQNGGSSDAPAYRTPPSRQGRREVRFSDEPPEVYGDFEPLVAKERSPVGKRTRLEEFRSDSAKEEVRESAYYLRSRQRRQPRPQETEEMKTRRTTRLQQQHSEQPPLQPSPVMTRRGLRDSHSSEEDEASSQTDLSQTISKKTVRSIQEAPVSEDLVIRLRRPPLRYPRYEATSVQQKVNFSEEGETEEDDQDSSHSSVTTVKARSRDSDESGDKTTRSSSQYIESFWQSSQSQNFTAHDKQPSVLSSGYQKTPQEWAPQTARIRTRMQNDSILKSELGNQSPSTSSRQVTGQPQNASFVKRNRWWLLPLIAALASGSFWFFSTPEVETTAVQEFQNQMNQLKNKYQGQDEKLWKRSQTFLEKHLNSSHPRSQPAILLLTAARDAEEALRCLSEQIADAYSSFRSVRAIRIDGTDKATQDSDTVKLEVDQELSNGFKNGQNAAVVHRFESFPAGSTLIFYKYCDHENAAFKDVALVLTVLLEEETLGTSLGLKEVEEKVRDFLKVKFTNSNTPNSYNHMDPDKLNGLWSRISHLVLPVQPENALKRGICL
Chain of Follistatin-related protein 3 (Homo sapiens) (O95633 whole entry, looked up): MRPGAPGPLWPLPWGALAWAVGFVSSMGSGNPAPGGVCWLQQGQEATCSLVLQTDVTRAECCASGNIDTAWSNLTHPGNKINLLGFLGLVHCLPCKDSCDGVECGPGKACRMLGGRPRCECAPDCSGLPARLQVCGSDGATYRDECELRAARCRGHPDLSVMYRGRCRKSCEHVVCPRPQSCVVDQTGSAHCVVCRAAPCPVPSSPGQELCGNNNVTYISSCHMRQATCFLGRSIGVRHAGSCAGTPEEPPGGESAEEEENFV
Chain of Epidermal growth factor receptor (Homo sapiens) (P00533 whole entry, looked up): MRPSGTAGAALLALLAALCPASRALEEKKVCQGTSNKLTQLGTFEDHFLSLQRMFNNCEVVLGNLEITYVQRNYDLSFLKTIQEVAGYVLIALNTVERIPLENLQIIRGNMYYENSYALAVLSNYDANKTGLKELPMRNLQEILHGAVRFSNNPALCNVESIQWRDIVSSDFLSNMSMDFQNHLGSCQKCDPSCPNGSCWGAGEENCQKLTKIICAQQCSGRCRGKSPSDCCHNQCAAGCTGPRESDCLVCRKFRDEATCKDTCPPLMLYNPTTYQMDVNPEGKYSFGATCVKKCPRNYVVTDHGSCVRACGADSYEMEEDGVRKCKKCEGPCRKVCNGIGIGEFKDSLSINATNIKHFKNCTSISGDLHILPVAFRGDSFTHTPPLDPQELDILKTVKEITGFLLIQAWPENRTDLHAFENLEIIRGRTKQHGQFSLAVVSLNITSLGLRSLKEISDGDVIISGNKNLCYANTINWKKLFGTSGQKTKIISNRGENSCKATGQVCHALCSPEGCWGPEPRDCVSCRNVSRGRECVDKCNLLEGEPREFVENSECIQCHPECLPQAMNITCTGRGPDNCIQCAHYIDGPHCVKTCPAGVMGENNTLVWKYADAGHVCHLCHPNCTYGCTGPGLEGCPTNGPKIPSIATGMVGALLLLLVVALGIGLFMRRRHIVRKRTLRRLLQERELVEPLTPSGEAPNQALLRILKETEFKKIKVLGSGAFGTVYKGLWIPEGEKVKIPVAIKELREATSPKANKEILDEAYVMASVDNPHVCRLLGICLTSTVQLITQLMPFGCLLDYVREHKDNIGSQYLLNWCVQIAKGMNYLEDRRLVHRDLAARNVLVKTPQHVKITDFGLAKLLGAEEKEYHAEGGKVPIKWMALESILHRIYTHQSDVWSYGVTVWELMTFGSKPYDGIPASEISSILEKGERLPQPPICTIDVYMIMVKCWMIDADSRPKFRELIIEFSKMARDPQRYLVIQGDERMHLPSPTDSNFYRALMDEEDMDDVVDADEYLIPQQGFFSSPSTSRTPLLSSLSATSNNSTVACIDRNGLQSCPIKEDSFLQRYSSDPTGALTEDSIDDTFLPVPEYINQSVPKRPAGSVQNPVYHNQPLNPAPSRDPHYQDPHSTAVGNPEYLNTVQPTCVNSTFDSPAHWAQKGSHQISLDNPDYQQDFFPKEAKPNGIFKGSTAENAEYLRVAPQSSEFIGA
Chain of Fibroblast growth factor 10 (Homo sapiens) (O15520 whole entry, looked up): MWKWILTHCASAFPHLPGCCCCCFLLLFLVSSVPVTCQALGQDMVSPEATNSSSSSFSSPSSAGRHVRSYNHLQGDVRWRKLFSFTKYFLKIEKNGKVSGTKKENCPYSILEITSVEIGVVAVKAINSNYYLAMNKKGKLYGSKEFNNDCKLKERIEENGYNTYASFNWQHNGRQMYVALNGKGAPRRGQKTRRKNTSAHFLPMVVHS
Chain of Dickkopf-related protein 1 (Homo sapiens) (O94907 whole entry, looked up): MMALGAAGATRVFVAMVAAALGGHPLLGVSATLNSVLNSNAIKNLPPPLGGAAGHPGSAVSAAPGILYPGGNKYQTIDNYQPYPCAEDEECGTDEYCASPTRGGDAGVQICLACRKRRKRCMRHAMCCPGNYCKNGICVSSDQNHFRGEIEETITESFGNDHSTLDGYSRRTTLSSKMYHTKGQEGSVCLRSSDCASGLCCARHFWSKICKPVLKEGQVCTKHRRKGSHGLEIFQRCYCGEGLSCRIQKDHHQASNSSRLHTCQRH
Chain of Left-right determination factor 2 (Homo sapiens) (O00292 whole entry, looked up): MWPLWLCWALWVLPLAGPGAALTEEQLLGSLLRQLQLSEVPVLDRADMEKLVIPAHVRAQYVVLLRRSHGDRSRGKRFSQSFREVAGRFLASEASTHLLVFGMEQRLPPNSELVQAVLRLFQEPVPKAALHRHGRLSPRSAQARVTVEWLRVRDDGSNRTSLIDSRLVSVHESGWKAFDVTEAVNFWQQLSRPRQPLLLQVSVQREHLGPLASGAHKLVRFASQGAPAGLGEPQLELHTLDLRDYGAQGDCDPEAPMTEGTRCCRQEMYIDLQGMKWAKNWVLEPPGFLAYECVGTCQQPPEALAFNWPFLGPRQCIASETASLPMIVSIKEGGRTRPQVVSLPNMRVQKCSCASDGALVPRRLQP

Molecule `CCCNC(=O)[C@@]1(Sc2ccc(C)cc2)CC(=O)N(Cc2ccccc2Cl)[C@@H]1c1ccc(CO)cc1` has a composite z-score [1] of 0.237, a composite z-score [2] of 0.866 and a composite z-score [3] of 0.956. For the same molecule, the z-score [4] was -2.31 (inactive), the composite z-score [5] was 0.719 and the composite z-score [6] was 1.28. The composite z-score [7] was 0.566, the composite z-score [8] was 1.06 and the composite z-score [9] was 1.22. For the same molecule, the composite z-score [10] was 1.42, the composite z-score [11] was 0.658 and the z-score [12] was -2.42. The composite z-score [13] was 0.546, the composite z-score [14] was 0.857 and the composite z-score [15] was 1.03. For the same molecule, the composite z-score [16] was -0.0478, the composite z-score [17] was 0.0407 and the composite z-score [18] was 0.0021. For the same molecule, the composite z-score [19] was 0.574 and the composite z-score [20] was 2.05.
`CCN1C(C)=C(C(=O)OC)[C@@H](c2ccccc2)N2C(=O)[C@@]3(C(=O)OC)O[C@@]12[C@@H]1C(=O)CCC[C@@H]13` gave a composite z-score [1] of 0.604, a composite z-score [2] of -0.786 and a composite z-score [3] of -1.31. For the same molecule, the z-score [4] was -0.814 (inactive), the composite z-score [5] was 0.903 and the composite z-score [6] was 0.8. The composite z-score [7] was 0.648, the composite z-score [8] was 1.06 and the composite z-score [9] was 1.85. The composite z-score [10] was 1.01, the composite z-score [11] was 0.0258 and the z-score [12] was -0.216. For the same molecule, the composite z-score [13] was 1.38, the composite z-score [14] was -1.2 and the composite z-score [15] was -1.08. It also gave a composite z-score [16] of -0.0758, a composite z-score [17] of 0.0637 and a composite z-score [18] of -0.43. The composite z-score [19] was 0.157 and the composite z-score [20] was -0.954.
`C=CC[C@@]1(C(=O)N2CCOCC2)N=C(c2ccc(OCCCO)cc2)O[C@@H]1c1ccccc1` showed a composite z-score [1] of -0.406, a composite z-score [2] of 0.853 and a composite z-score [3] of 0.845. For the same molecule, the z-score [4] was -0.462 (inactive), the composite z-score [5] was 0.293 and the composite z-score [6] was 0.175. The composite z-score [7] was -0.622, the composite z-score [8] was -0.72 and the composite z-score [9] was -0.191. It also gave a composite z-score [10] of 0.437, a composite z-score [11] of 0.0433 and a z-score [12] of -0.802. It also gave a composite z-score [13] of -0.464, a composite z-score [14] of 0.0981 and a composite z-score [15] of 0.0806. The composite z-score [16] was -0.166, the composite z-score [17] was -0.184 and the composite z-score [18] was 0.34. It also gave a composite z-score [19] of 1.68 and a composite z-score [20] of 2.84.
Work on `O=C1c2ccccc2[C@](Cc2ccccc2I)(C(=O)NCC(F)(F)F)[C@H](c2ccc(CO)cc2)N1Cc1ccccc1C(F)(F)F` yielded a composite z-score [1] of 0.795, a composite z-score [2] of -0.582 and a composite z-score [3] of -0.243. The z-score [4] was 0.133 (inactive), the composite z-score [5] was 0.222 and the composite z-score [6] was 0.926. It also gave a composite z-score [7] of 0.106, a composite z-score [8] of 0.523 and a composite z-score [9] of 0.0221. It also gave a composite z-score [10] of -0.33, a composite z-score [11] of 0.517 and a z-score [12] of -0.326. The composite z-score [13] was 0.13, the composite z-score [14] was 1.47 and the composite z-score [15] was 0.296. The composite z-score [16] was -0.149, the composite z-score [17] was 0.164 and the composite z-score [18] was -0.0101. The composite z-score [19] was 0.857 and the composite z-score [20] was 0.449.
Work on `CC(c1ccccc1)C(O)C1C=CC2C(=O)N(C)C(=O)C2N1N(c1ccccc1)c1ccccc1` (stereo not given) yielded a composite z-score [1] of 0.0872, a composite z-score [2] of 1.01 and a composite z-score [3] of 1.2. The z-score [4] was 1.05 (inactive), the composite z-score [5] was 0.234 and the composite z-score [6] was 0.187. The composite z-score [7] was -0.451, the composite z-score [8] was 0.0656 and the composite z-score [9] was -0.623. For the same molecule, the composite z-score [10] was 1.41, the composite z-score [11] was -0.304 and the z-score [12] was 0.37. The composite z-score [13] was -0.789, the composite z-score [14] was 1.08 and the composite z-score [15] was 0.723. It also gave a composite z-score [16] of -0.0057, a composite z-score [17] of 0.809 and a composite z-score [18] of 0.332. The composite z-score [19] was 0.765 and the composite z-score [20] was -0.212.

— PubChem BioAssay
